Source: ChEMBL document CHEMBL1157539, “Thousands of chemical starting points for antimalarial lead identification” (Nature, 2010)

What was measured:
Type in all cases: functional
Plasmodium falciparum [1] = assay: GSK_TCMDC: Inhibition of Plasmodium falciparum 3D7 in whole red blood cells, using parasite LDH activity as an index of growth. Test compounds present at 2uM
Plasmodium falciparum [2] = assay: GSK_TCMDC: Inhibition of Plasmodium falciparum Dd2 in whole red blood cells, using parasite LDH activity as an index of growth. Test compounds present at 2uM
HepG2 = assay: GSK_TCMDC: Percent inhibition of human HepG2 cell line. Test compounds present at 10uM.

SMILES | Inhibition (Plasmodium falciparum [1]) [%] | Inhibition (Plasmodium falciparum [2]) [%] | Inhibition (HepG2) [%]
Cc1cc(N[C@@H](Cc2ccccc2)C(=O)NCCOc2ccccc2)nc(NCCc2cccs2)n1.O=C(O)C(F)(F)F | 95 | 32 | 8
CNC(=O)c1c(NC(=O)c2cccs2)sc2c1CCCC2 | 94 | 2 | 2
COc1ccc2nccc([C@@H](O)CN3CCC(NC(=O)Cn4nc(-c5ccc(C(F)(F)F)cc5)ccc4=O)CC3)c2c1 | 100 | 90 | 12
COc1cc(C(=O)NC2CC(C)(C)N(C)C(C)(C)C2)ccc1-c1nc2cc(Cl)c(Cl)cc2[nH]1 | 100 | 99 | 69
Cl.O=C(Nc1ccc(C(=O)Nc2cccc(C3=NCCN3)c2)cc1)Nc1ccc(C2=NCCN2)cc1 | 96 | 98 | 0
O=[N+]([O-])c1cccc(C(Nc2ccccn2)c2ccc3cccnc3c2O)c1 (stereo not drawn) | 86 | 29 | 53
CCCC(=O)Nc1ccc(OCCCCN(CC(C)(C)C)c2ccc(C#N)c(C(F)(F)F)c2)cc1 | 83 | 69 | 9
CCOc1ccc2c(c1)OC(c1ccccc1)(C(F)(F)F)NC2=O (stereo not drawn) | 100 | 98 | 0
O=C(NC(=S)NCc1ccncc1)c1ccccc1 | 94 | 0 | 0
CC(C)n1ncc2c(C(=O)N3CCCC4CCCCC43)cc(C3CC3)nc21 (stereo not drawn) | 99 | 92 | 7
O=C(Nc1ccc(OC2CCN(Cc3ccc(F)cc3)CC2)c(Cl)c1)c1cccs1.O=C(O)C(F)(F)F | 95 | 96 | 7
